High-throughput results deposited in PubChem by several laboratories.
This is a sample that favours compounds with a hit; in the whole collection about 1.7% have one here.
PfHsp40 yeast: compounds rescuing yeast from Plasmodium falciparum HSP40 toxicity; growth rescue, % at 12.5 µM; AID 504582; hit rate 0.68% among 340,000; S. cerevisiae expressing PfHsp40, growth rescue, ATP luminescence; in the data active means growth rescue above about 28%, passing the limit was not always enough; inconclusive means no clear call, values can overlap the other calls;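 further: yeast W303a lacking pdr1 and pdr3 grown in galactose medium; growth measured after three days at 30 °C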
BJeLR viability: kills HRASV12-expressing BJeLR cells; inhibition, % (no concentration beside the values); BJeLR (HRASV12) viability, CellTiter-Glo ATP luminescence, 48 h; hit rate 0.17% among 300,000; in the data active means inhibition above about 50%; inconclusive means no clear call, values can overlap the other calls
PrPC TRFRET: cell surface PrPC inhibition, primary TR-FRET screen. TR-FRET read-out. P04156. hit rate 0.43% among 370,000. inhibition, % at 13.8 µM; in the data active means inhibition above about 24%; further: 0% = median of the test wells and 100% = reference compound wells
Yp Topo-I inh: Y. pestis Topo-I inhibition via cleavage products | Y. pestis Topo-I cleavage product accumulation, plate reader | activity, % at 10 µM | AID 504884 | hit rate 0.064% among 360,000; in the data active means activity above about 50%, passing the limit was not always enough; inconclusive means no clear call, values can overlap the other calls
PrP UTR inh: suppresses PrP 5' UTR mRNA reporter expression | cell-based PrP 5' UTR mRNA reporter, plate reader | inhibition, % (test concentration not listed) | hit rate 0.35% among 340,000; in the data active means inhibition above about 52%; further: 0 = median of the neutral control wells
PriA SSB inh: blocks PriA binding to SSB C-terminal tail; AlphaScreen SSBct-PriA binding, biotinylated peptide; inhibition, % at 33 µM; hit rate 0.6% among 430,000; in the data active means inhibition mostly above about 37%, no sharp cut-off; inactive means mostly below about 20%;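 further: plate controls were negative control peptide for no effect and reference peptide for full effect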
* marks the source's active call; other numbers are inactive results; ? = inconclusive; · = no result given; ! = not active in a repeat.

SMILES | PfHsp40 yeast | BJeLR viability | PrPC TRFRET | Yp Topo-I inh | PrP UTR inh | PriA SSB inh
COc1cc(/C=C/[N+](=O)[O-])ccc1OC(=O)c1cc2ccccc2oc1=O | 117.6* | 19.8 | -9.2 | 0.7 | -16.9 | 4.1
CC(=NNC(=S)N1CCN(c2ccccn2)CC1)c1nccs1 | 108.4* | · | · | 1.6 | -2.5 | 92.0*
CN(C)c1cccc(C(=O)N2CCCC[C@H](c3ccc(F)cc3)C2)c1 | · | · | · | · | · | 57.0*
Cc1cc(NS(=O)(=O)c2ccc(C3CCCCC3)cc2)no1 | 509.5* | -2.8 | -3.8 | 12.8 | -32.8 | 1.2
O=C(CN1CC(c2nc(C3CC3)no2)C1)NCc1ccc(F)cc1 | · | · | · | · | · | 3.0
Clc1ccc(CCNc2nc3ccccc3s2)cc1 | 217.4* | -7.8 | 1.9 | 2.3 | -22.3 | -5.7
COc1ccc2c(c1)CCCC2(O)CNC(=O)C(=O)Nc1cccnc1 (stereo not given) | · | · | · | · | · | 8.0
CCCCCCSc1ccc(-c2nc3cnccn3c2NCCCC)cc1 | 36.6* | · | -2.6 | 7.7 | -1.4 | -0.1
Nc1nc(Cn2nnc(-c3ccccc3F)n2)nc(N2CCOCC2)n1 | 40.3* | -2.6 | -7.1 | 7.4 | -4.7 | 6.3
O=C(c1cc(-c2cccs2)on1)N1CCN(c2ccc(-n3cncn3)nn2)CC1 | · | · | · | · | · | -3.0
O=C(NCCn1ccnc1-c1ncccn1)C1c2ccccc2Oc2ccccc21 | · | · | · | · | · | 53.0*
CCNc1nc(NCC)nc(C(=O)NN)n1 | -0.3 | -6.0 | 6.9 | -7.3 | 3.6 | 82.8*
COc1ccc(O)c(C(=O)CC(=O)c2ccccc2C)c1 | 314.2* | 0.8 | 11.4 | -9.9 | -82.4 | 21.4
O=c1cc(-c2ccccn2)[nH]c(-c2ccccn2)c1 | · | · | · | · | · | 96.0*
COc1ccc(O)c(C(=O)CC(=O)c2cccnc2)c1 | -0.6 | · | -1.1 | -4.3 | -82.7 | -0.6
O=C(c1cccc(C(F)(F)F)c1)N1CCC(Cn2ccnc2)CC1 | · | · | · | · | · | -21.0
O=C(CSc1nccn1-c1ccc(Cl)cc1)N1CCCc2ccccc21 | 7.2 | -9.3 | 9.7 | 41.3 | -13.7 | 55.8*
CNS(=O)(=O)c1ccc(C(=O)Nc2cccc(C(F)(F)F)c2)o1 | · | · | · | · | · | -20.0
Cc1ccc(S(=O)(=O)Nc2c(S(=O)(=O)c3ccc(C)cc3)c3nc4ccccc4nc3n2CCc2ccccc2)cc1 | · | · | · | · | · | 40.0
CCOC(=O)CSc1nnc(-c2ccccc2)c2sc(C)nc12 | · | · | · | · | · | 13.0
COc1ccc(Cl)c2sc(NC(=O)c3ccccc3SC)nc12 | · | · | · | · | · | -6.0
CCOc1ncccc1C(=O)N1CC[C@H](Oc2ccc(N(C)C)nn2)C1 | · | · | · | · | · | -15.0
O=C(NCc1cccs1)N1CCOC(c2cc(Cl)cc(Cl)c2)C1 (stereo not given) | · | · | · | · | · | 10.0
Cc1cc(C)c(C)c(S(=O)(=O)NCc2cccnc2)c1C | -1.5 | 4.5 | 5.8 | 5.7 | -18.2 | -5.3
COc1cccc(OCC(=O)Nc2ccc3c(c2)CN(C(=O)c2cccs2)CC3)c1 | · | · | · | · | · | 15.0
SMILES | PfHsp40 yeast | BJeLR viability | PrPC TRFRET | Yp Topo-I inh | PrP UTR inh | PriA SSB inh
Cc1ccc(S(=O)(=O)N2CCC(C(=O)OCCOc3cccc(C)c3)CC2)cc1 | 1.7 | · | -1.9 | 25.3 | -18.4 | -16.0
CCSc1nnc2ccc(-c3ccc(Cl)cc3)nn12 | · | · | · | · | · | 2.0
Cc1ccsc1/C=C/c1ccc2ccccc2n1 | 1.6 | 17.3 | -6.7 | 24.1 | -14.7 | -37.1
COc1ccc(-c2cnc(SCC(=O)Nc3nc(C(C)(C)C)cs3)n2Cc2ccco2)cc1 | 0.2 | 1.1 | 5.0 | 10.1 | -10.6 | 25.3
O=C(NCCCN1CCN(CCCNC(=O)c2ccccc2F)CC1)c1ccccc1F | -1.1 | -1.4 | -7.1 | -3.7 | 4.8 | 61.3*
Cn1cccc1C(=O)Nc1nc(-c2ccccn2)cs1 | ? | 2.3 | 7.2 | 6.3 | -28.7 | 85.0*
CCc1ccccc1NC(=O)CSc1nnc(-c2ccccn2)n1Cc1ccco1 | · | · | · | · | · | 53.7*
CCCCNc1c(-c2ccc(OC)c(SC(C)CC)c2)nc2cnccn12 (stereo not given) | 17.5 | · | -5.0 | 18.6 | 7.0 | 4.0
COc1ccccc1N1CCN(C(=O)CC2CSc3nc4c(c(=O)n32)CCC4)CC1 (stereo not given) | · | · | · | · | · | -6.0
COc1cc(C(=O)NC(=S)NNC(=O)c2cnccn2)cc(OC)c1OC | 132.0* | 6.1 | 11.7 | 0.0 | -21.1 | 81.8*
O=C(Nc1nc(-c2ccccn2)cs1)c1ccc(N2CCOCC2)c([N+](=O)[O-])c1 | · | · | · | · | · | 91.5*
COc1ccc(C(=O)Nc2nc(-c3ccccn3)cs2)cc1S(=O)(=O)N1CCOCC1 | 0.6 | · | 2.4 | 4.4 | 35.3 | 46.4*
COc1ccc(-c2cn3c(C)c(C(=O)N(C)c4ccccc4)sc3n2)cc1 | · | · | · | · | · | 38.0*
Fc1ccc(SCCc2ccccn2)cc1 | -0.8 | -2.3 | -5.9 | 50.1*! | -21.6 | 0.0
COc1ccccc1NC(=O)CSc1ccc(-c2ccncc2)nn1 | · | · | · | · | · | 17.9
COc1ccc(-c2cc3c(=O)n(CC(=O)N4CCCCC4)ncn3n2)cc1 | 0.5 | 0.5 | 7.5 | 3.8 | -16.2 | 6.5
CCOC(=O)c1sc(-c2ccc(Cl)cc2Cl)nc1O | 60.4* | 7.3 | -9.8 | 1.8 | -14.9 | -10.1
Cc1nc(N)nc(N)c1CCCc1ccc(Cl)c(Cl)c1 | 0.0 | 57.1* | -3.3 | -0.6 | 41.9 | 1.8
COC1(C)CC2C(CC1OC(=O)c1cc([N+](=O)[O-])cc([N+](=O)[O-])c1)C2(C)C (stereo not given) | -2.8 | -1.3 | -5.2 | -6.2 | -31.9 | 73.8*
CCOC(=O)C1=C(C)NC2=C(C(=O)c3ccccc32)C1c1ccc(O)cc1 (stereo not given) | 0.6 | -8.2 | -45.0 | -7.8 | -5.8 | 52.5*
COc1cc(C=NNC(N)=O)c(Br)cc1OCC(=O)Nc1ccccc1C | · | · | · | · | · | 0.3
O=C(Cc1ccc(NC(=O)CCc2cccc(Cl)c2)cc1)NCC(F)(F)F | · | · | · | · | · | -25.0
Cc1cc(C)c(S(=O)(=O)N2CCC(C(=O)NCc3ccc(Cl)cc3Cl)CC2)c(C)c1 | 38.4* | 0.0 | -3.5 | -9.7 | -7.7 | -14.1
COc1ccc(N/N=C(\C#N)C(=N)SCc2ccccc2)cc1 | 208.6* | 5.8 | 3.8 | -7.0 | -14.5 | ·
CN(CC(=O)Nc1cccc(F)c1)CC(=O)Nc1cc(S(=O)(=O)N2CCOCC2)ccc1Cl | -0.2 | · | 4.8 | 11.3 | -27.9 | -10.6
SMILES | PfHsp40 yeast | BJeLR viability | PrPC TRFRET | Yp Topo-I inh | PrP UTR inh | PriA SSB inh
O=S(=O)(Nc1ccc(Nc2ccc(-n3cccn3)nn2)cc1)c1cccc(Br)c1 | · | · | · | · | · | 28.0
O=C(Nc1ccccn1)C(=O)Nc1ccccn1 | -0.1 | -5.1 | 9.2 | -0.4 | -62.8 | -2.0
COC(=O)C1CCN(c2c([N+](=O)[O-])cc(C(F)(F)F)cc2[N+](=O)[O-])CC1 | -0.7 | -7.7 | 5.1 | 3.5 | -4.7 | 58.7*
O=C(c1csc(Nc2ccccc2)n1)N1CCN(c2ccccc2)CC1 | · | · | · | · | · | 21.0*
O=C(O)c1ccc(S(=O)(=O)NCc2ccccc2)cc1 | · | · | · | · | · | -17.0
Nc1ccccc1S(N)(=O)=O | -1.1 | · | -5.2 | -1.8 | -18.5 | -18.1
S=C(Nc1ccc2nccnc2c1)N1CCOCC1 | -0.1 | 6.6 | -4.0 | 5.5 | -65.7 | 70.6*
COC(=O)Cc1[nH]n(-c2ccccc2)c(=O)c1C(C)=Nc1ccccc1 | 0.9 | -11.4 | 6.5 | -5.1 | -29.8 | -3.4
O=C1CC(N2CCCCCC2)C(=O)N1c1ccc2c(c1)OCO2 (stereo not given) | 78.0* | -1.6 | -4.9 | 6.1 | -38.1 | -5.4
O=C(NCCc1ccccc1)c1cccc2c3c([nH]c12)CCCC3 | · | · | · | · | · | 25.0
